In all, about 310,000 compounds went through this assay and about 14,000 (4.5%) showed an effect of 50% or more. The effect is printed as a negative number. The full list was thinned out, with strong results kept by preference.
These compounds were tested against human ether-à-go-go-related gene (hERG) potassium channel (human, UniProt Q12809) (assay: primary screen, population patch clamp on CHO cells stably expressing hERG; higher = less effect of the substance).
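Further: peak tail current of the secondary pulse compared with the same well before compound.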

Sequence of human ether-à-go-go-related gene (hERG) potassium channel (Q12809 whole entry, looked up): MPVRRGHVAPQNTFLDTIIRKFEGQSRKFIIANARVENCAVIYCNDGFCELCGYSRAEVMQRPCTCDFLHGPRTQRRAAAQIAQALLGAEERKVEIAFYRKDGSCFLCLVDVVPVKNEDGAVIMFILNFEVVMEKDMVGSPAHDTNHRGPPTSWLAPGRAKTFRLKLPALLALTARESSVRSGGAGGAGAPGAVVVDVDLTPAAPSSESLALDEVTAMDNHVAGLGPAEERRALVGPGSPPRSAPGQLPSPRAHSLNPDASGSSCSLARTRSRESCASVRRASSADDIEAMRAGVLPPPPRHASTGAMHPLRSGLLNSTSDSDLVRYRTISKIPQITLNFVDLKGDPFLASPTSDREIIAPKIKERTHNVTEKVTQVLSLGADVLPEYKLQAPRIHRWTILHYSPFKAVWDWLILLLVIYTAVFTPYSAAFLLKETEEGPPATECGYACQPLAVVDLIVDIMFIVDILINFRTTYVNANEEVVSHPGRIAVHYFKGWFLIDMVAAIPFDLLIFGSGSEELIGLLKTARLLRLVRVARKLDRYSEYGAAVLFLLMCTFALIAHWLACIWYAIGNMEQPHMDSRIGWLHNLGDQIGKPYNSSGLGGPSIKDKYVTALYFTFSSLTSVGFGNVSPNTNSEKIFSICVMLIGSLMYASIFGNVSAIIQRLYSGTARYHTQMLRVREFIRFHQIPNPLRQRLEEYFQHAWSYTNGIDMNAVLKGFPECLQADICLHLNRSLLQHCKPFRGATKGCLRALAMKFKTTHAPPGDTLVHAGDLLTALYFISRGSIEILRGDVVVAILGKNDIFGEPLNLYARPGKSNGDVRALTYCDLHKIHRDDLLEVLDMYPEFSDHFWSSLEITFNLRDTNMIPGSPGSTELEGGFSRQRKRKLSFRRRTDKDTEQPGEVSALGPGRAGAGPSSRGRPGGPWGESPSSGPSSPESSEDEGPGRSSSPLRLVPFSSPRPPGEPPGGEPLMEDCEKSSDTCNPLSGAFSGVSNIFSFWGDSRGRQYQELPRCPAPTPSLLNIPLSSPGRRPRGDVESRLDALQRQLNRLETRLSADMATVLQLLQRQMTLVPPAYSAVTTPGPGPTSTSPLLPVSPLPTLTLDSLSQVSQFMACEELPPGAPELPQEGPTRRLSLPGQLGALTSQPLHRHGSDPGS

| SMILES | hERG current change (%, negative = inhibition) at 10uM [%] |
| --- | --- |
| COc1ccc(CN2CCN(Cc3c[nH]c4ccccc34)CC2CCO)c(F)c1 (stereo not drawn) | -41.4 |
| O=C(O)c1ccc(NC(=S)NC(=O)c2ccc(-c3ccccc3)cc2)cc1 | 19.4 |
| CNCc1c(OCc2ccc(F)cc2)ccc2ccccc12.Cl | -49.1 |
| c1ccc(CNc2ncnc3c2cnn3Cc2ccccc2)cc1 | -22 |
| CCN(CC(=O)NCc1ccc(Cl)cc1)C(=O)CSCC(=O)Nc1ccc(OC)cc1 | -66.7 |
| CN1CCC(N(C)C(=O)c2ccccc2Nc2ccc(SC(F)F)cc2)CC1 | -62.2 |
| COc1c(C)cc(C(=O)C2CCCN(Cc3cccc4nccnc34)C2)cc1C (stereo not drawn) | -64.5 |
| Cc1ccccc1CC1(CO)CCCN(Cc2nc(-c3cccs3)oc2C)C1 (stereo not drawn) | -61.1 |
| C=C1c2ccccc2NC(=S)N1Cc1ccc2c(c1)OCO2 | 27.5 |
| CCOc1ccc(Nc2nc(N)nc(CN(C)C3CCCCC3)n2)cc1 | -71.5 |
| CCOCCOc1nc(C)cc(C)c1S(=O)(=O)c1ccccc1C | -4.15 |
| O=[N+]([O-])c1ccccc1/C=C/C=N/Nc1nc(N2CCCCC2)nc(N2CCCCC2)n1 | -12.2 |
| O=C(CSc1oc(-c2ccco2)nc1S(=O)(=O)c1ccc(Cl)cc1)NCC1CCCO1 (stereo not drawn) | -41.3 |
| N#Cc1c(-c2ccco2)cc(-c2ccc(F)cc2)nc1N | -2.08 |
| Cc1ccc(S(=O)(=O)c2nc(S(C)(=O)=O)sc2N2CCC(C(N)=O)CC2)cc1 | 7.6 |
| COc1ccccc1CNC(=O)C1(NC(=O)Nc2ccc(C)cc2)CCCCC1 | 30.7 |
| CC(C)(C)c1ccc(C(=O)NCCC(=O)Nc2cc(Cl)ccc2N2CCOCC2)cc1 | -2.31 |
| Cc1nn(Cc2c(Cl)cccc2Cl)c(C)c1NC(=O)/C=C/c1cnn(C)c1C | 8.85 |
| O=C(NCc1ccc(C(F)(F)F)cc1)C1CC(c2ccccc2[N+](=O)[O-])=NO1 (stereo not drawn) | -46.1 |
| COc1cc(NC(=O)c2cccnc2)c(Cl)cc1NC(=O)c1ccc(Cl)cc1 | -0.00342 |
| C[C@H]1CN=C(Nc2ccccc2)N1CCCC1CCCC1 | -58.7 |
| CCc1ccc(-c2cc(C(F)(F)F)n3nc(C(=O)Nc4cnn(Cc5ccccc5C)c4)cc3n2)s1 | 5.41 |
| COc1ccc(CNCc2cc3c(C(C)(C)C)nn(-c4ccccc4)c3[nH]c2=O)cc1 | -24 |
| CCOC(=O)c1c(NC(=O)CNC2CCCCC2)sc(C)c1C | 10.3 |

| SMILES | hERG current change (%, negative = inhibition) at 10uM [%] |
| --- | --- |
| CN(/N=C/c1c[nH]c2ccccc12)c1cnn(-c2ccc(F)c(Cl)c2)c(=O)c1Cl | -5.66 |
| CC1CCN(C(=O)C(NS(=O)(=O)c2cccc3nsnc23)c2ccccc2)CC1 (stereo not drawn) | -69.5 |
| O=C1NC(Nc2nc3ccccc3s2)(C(F)(F)F)C(=O)N1C1CCCCC1 (stereo not drawn) | -6.17 |
| CC(NCC(O)COc1ccc(Br)cc1)c1ccccc1.Cl (stereo not drawn) | 0.452 |
| COC(=O)c1c(NC(=O)C(C)C)sc2c1CCN(Cc1ccccc1)C2.Cl | -38.4 |
| CC(=Nc1ccc2c(c1)CCC2)c1c(O)n(C)c(=O)n(C)c1=O | -3.93 |
| CCOc1ccc(N(CC(=O)Nc2nccs2)S(=O)(=O)c2c(C)noc2C)cc1 | -5.98 |
| CCCN1CCC(=O)N([C@H](COc2ccccc2)c2ccccc2)CC1 | -78.2 |
| CC(CC(=O)Nc1ccc(S(=O)(=O)Nc2ncccn2)cc1)c1ccccc1 (stereo not drawn) | 6.78 |
| Cc1cnc(NC(=O)CC2CCCC2)s1 | 21.5 |
| Cc1ccc(C(=O)NC2CCN(S(=O)(=O)c3ccc(F)cc3)CC2)cc1 | 11.6 |
| CCCNC(=O)[C@H]1N2C(=O)c3c(ccc(OC)c3OC)C2SC1(C)C (stereo partly drawn) | 16.4 |
| Cc1cc2ncn(CC(O)COc3cccc(C(=O)O)c3)c2cc1C (stereo not drawn) | -10.8 |
| COCCCNC(=O)c1ccc2c(c1)OCO2 | -9.98 |
| CCOC(=O)C1(CCOc2ccccc2)CCN(Cc2ccc(F)c(OC)c2)CC1 | -35.3 |
| COc1ccc(CCNC(=O)C2CCN(C(=O)c3ccccc3)CC2)cc1 | 2.13 |
| COc1ccccc1C(=O)Nc1ccnn1C1CCN(Cc2cnc(N(C)C)s2)CC1 | -65 |
| O=C(COc1ccc(Br)cc1)N(Cc1ccco1)C1CCS(=O)(=O)C1 (stereo not drawn) | -50.6 |
| Cl.O=C(CN1CCN(Cc2ccccc2)CC1)Nc1ccc2c(c1)CCC2 | -47.6 |
| CC1=C(C(N)=O)C(c2ccccc2)n2nc(-c3ccncc3)nc2N1 (stereo not drawn) | 11.2 |
| COc1cc(OC)c(OC)cc1CNC(C)C(O)c1ccccc1.Cl (stereo not drawn) | 12.6 |
| COc1cc(NC(=O)C23CC4CC(C2)CC(n2nnc(C)n2)(C4)C3)c(OC)cc1Cl | 4.76 |
| Cc1noc2ncnc(Sc3ccc(Cl)cc3)c12 | 16.3 |
| O=[N+]([O-])c1cccc(S(=O)(=O)Nc2ccc(Cc3ccncc3)cc2)c1 | -72.2 |

From paper PMC4336329 (PLoS ONE, 2015)
